These results are taken from PubChem BioAssay AID1851 (National Center for Advancing Translational Sciences (NCATS), 2009).

About 5,100 (32%) of roughly 16,000 compounds were called active. Not shown: some 25% with an inconclusive outcome. The list shows a part of the results. Unmarked numbers belong to inactive results. The call rests on the fitted dose curve; in most records, active means well fitted curve in the direction sought with a large enough effect; inconclusive means small, poorly fitted or top-dose-only effect, or effect the other way; inactive means no such curve, though single readings can be large or run the other way.
On the % scale 0 is the no-effect control and ±100 the full control effect.

Cytochrome P450 3A4 (Homo sapiens), sequence (P08684 whole entry, looked up): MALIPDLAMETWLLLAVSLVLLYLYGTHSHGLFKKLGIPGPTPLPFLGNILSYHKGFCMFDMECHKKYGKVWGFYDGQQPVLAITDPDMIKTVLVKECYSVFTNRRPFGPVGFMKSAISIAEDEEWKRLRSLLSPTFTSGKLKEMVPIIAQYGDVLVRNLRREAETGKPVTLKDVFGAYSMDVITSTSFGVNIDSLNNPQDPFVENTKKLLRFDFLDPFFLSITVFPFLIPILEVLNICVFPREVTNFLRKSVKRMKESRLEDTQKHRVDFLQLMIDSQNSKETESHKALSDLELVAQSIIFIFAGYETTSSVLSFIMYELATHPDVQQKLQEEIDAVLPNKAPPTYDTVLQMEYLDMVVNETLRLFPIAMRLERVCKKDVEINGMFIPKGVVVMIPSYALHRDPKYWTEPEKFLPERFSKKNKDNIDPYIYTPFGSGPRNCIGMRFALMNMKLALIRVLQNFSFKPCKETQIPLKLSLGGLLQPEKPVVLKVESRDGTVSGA

The assay has as its target Cytochrome P450 3A4 (Homo sapiens) (UniProt P08684). Description: Cytochrome panel assay with activity outcomes. The following applies: recombinant CYP, pro-luciferin dealkylation, luminescence, p450-cyp3a4; series mostly up to 57.1 µM; activity, negative = inhibition: at the top concentration.
Broadly, the AC50 is the concentration at which the activity in the assay is half-maximal. In the case of `C=CC(=O)NC(C)(C)Cc1ccccc1`, the AC50 is 15.8 µM (active). Take `COc1ccc(N2CCc3c(C)nc4c(OC)cc(OC)cc4c32)c(OC)c1`: the half-maximal activity concentration (AC50) was 5.01 µM (active). On to `O=C(Nc1cccc(F)c1)N1CCCC2(CCN(C(=O)c3ccncc3)CC2)C1`, for which the AC50 was 6.31 µM (active). Same read-out and setting: next, `c1ccc(-c2ccc(N3CCCC4(CCNCC4)C3)cc2)cc1`: 12.6 µM (active). `CN1CCN(c2ncc3nc(-c4ccccc4)c(=O)n(C)c3n2)CC1`: the “activity, negative = inhibition” value is 16%. `N=C(N)SCC(=O)O`: the activity, negative = inhibition is -3.45% [at 11.4 µM]. The same measure, in the same setting: next, `NC(=O)C1=CN([C@@H]2O[C@@H](COP(=O)(O)OP(=O)(O)OC[C@@H]3O[C@H](n4cnc5c(N)ncnc54)[C@@H](OP(=O)(O)O)[C@@H]3O)[C@H](O)[C@@H]2O)C=CC1`: 0.506%. Turning to `CCNc1ncc2ncc(=O)n(C[C@H]3CCCO3)c2n1`, the “activity, negative = inhibition” value is -21%. Consider `COc1ccc(CCn2c(C)cc(C(=O)CSc3nc(N)cc(=O)[nH]3)c2C)cc1`, for which the AC50 is 2.51 µM (active). For the molecule `O=C1Nc2ccc(F)cc2C12SCCS2`, the “activity, negative = inhibition” value is -8.71%. As for `CC(=O)C=NCC(=O)O`, the activity, negative = inhibition is -0.504% [at 11.4 µM]. On to `COC(=O)C/C=C\[C@@H](C)[C@@H](/C=N\OCC[C@H]1C=C[C@H](OC(C)=O)[C@@H](COC(C)=O)O1)NS(=O)(=O)c1ccc(C)cc1`, for which the AC50 was 3.98 µM (active). With `COc1cc(CNCCc2ccccc2)ccc1OCC(=O)NC(C)(C)C`, the “activity, negative = inhibition” value is 3.22%. Still for that read-out and setting: to `Cc1ccc(-c2ccc(CCC(=O)O)n2CC2CCCO2)cc1` (configuration not stated) belongs 18.1% [at 2.29 µM]; to `Cc1cccc(C(=O)NCN2CCN(c3ccccc3C#N)CC2)c1`, -18.3%. Same read-out and setting: to `COC(=O)CN(c1ccccn1)S(=O)(=O)c1ccccc1` belongs -3.69%. `O=c1c2ccc([N+](=O)[O-])c3cccc(c32)c2nc3ccccc3n12`: the AC50 is 0.891 µM (active). Turning to `COc1ccc(C(NC(=O)c2ccc(-c3ccccc3)cc2)c2ccccc2)cc1` (configuration not stated), the AC50 was 0.0355 µM (active). For `O=C(NCC(c1cccs1)N1CCOCC1)c1ccco1` (configuration not stated), the “activity, negative = inhibition” value was -11.4%.

Consider `CCOc1cc(NC(=S)NCC2CCCO2)c(OCC)cc1NC(=O)c1ccccc1C` (configuration not stated), for which the AC50 is 12.6 µM (active).

As to `Cn1c(SCC(=O)N2CCN(S(=O)(=O)c3ccccc3)CC2)nc2ccccc21`, the AC50 is 12.6 µM (active). For `Cc1ccc(C)c(C(=O)CN2C(=O)c3ccccc3S2(=O)=O)c1`, the AC50 is 7.94 µM (active).

In the case of `O=C(Cn1nnc(-c2ccccc2)n1)OCc1ccccc1`, the “activity, negative = inhibition” value is -7.55%. On to `COc1ccc(C(=O)NC(C)c2cc(OC)c(OC)cc2Br)cc1` (configuration not stated), for which the AC50 is 0.501 µM (active).

Take `OC[C@H](S)CS`: the activity, negative = inhibition is -9.69% [at 11.4 µM].

With `c1ccc2cc(C3=NCCN3)ncc2c1`, the “activity, negative = inhibition” value is -15.9%.

Regarding `COc1ccc(-c2nc(N)c3ncn([C@H]4O[C@@H](CO)[C@@H](O)[C@@H]4O)c3n2)cc1`, the activity, negative = inhibition is -0.494% [at 11.4 µM]. Regarding `O=C(Nc1cccnc1)c1ccc(COc2cc(Cl)ccc2Cl)o1`, the AC50 is 4.47 µM (active).

With `O=C(O)C1CCCCC1C(=O)Nc1ccccc1Cl` (configuration not stated), the “activity, negative = inhibition” value is 2.92%.

Consider `COC(=O)N1CCC[C@@]2(CCN(C(c3ccccc3)c3ccccc3)C2)C1`, for which the “activity, negative = inhibition” value is -29.5%. On to `CCN(CC)c1ccc(NC(=O)c2cccnc2)c(C)c1`, for which the activity, negative = inhibition was 1.22% [at 2.29 µM]. `Cc1ccccc1OC/C(O)=C(\C#N)c1nc2ccccc2[nH]1`: the AC50 result is “inactive”. For the molecule `Cc1cc(-c2c(C)[nH]n(-c3ccccc3)c2=O)n(-c2ccccc2)n1`, the activity, negative = inhibition was -9.49% [at 11.4 µM]. As for `COc1cc(C(=O)NC(=S)Nc2ccc3oc(=O)ccc3c2)cc(OC)c1OC`, the AC50 was 4.47 µM (active). Take `COc1cccc(N2C(=O)C(CC(=O)Nc3ccccc3)N(C3CCCCC3)C2=O)c1` (configuration not stated): the AC50 is 5.01 µM (active). As for `CCCC(C(=O)Nc1nccs1)c1ccccc1` (configuration not stated), the AC50 was 12.6 µM (active). On to `Cn1c(=O)n(CCC(=O)O)c2ccccc21`, for which the “activity, negative = inhibition” value is -1.84%. As for `Cc1cccc(C)c1NC(=O)/C(C#N)=C/c1cccs1`, the AC50 was 20 µM (active). Turning to `COc1cccc(OCc2nnc(SCC(=O)NCc3ccco3)n2C)c1`, the activity, negative = inhibition is 12.8% [at 2.29 µM]. Turning to `COc1ccc(-c2nc3cnc(N4CCOCC4)nc3n(CCc3ccccc3)c2=O)cc1`, the “activity, negative = inhibition” value is -9.07%. Still for that read-out and setting: next, `O=S(=O)(O)c1nc2ccccc2n1Cc1ccccc1`: -3.58%. On to `COc1ccc(CNc2ccnc(-c3cccc(C#N)c3)n2)c(OC)c1`, for which the AC50 was 2 µM (active). As to `CCSc1nc2c(c(=O)[nH]1)C(c1ccncc1)C(C(=O)OC(C)C)=C(C)N2` (configuration not stated), the AC50 is 1.12 µM (active). As to `O=C(Cc1ccccc1I)Nc1ccccc1`, the “activity, negative = inhibition” value is -28.6%. On the same count and under the same terms, to `C[N+](C)(C)c1ncnc2c1ncn2[C@@H]1CCCCO1` belongs -9.49% [at 11.4 µM]; to `Cc1cc(=O)oc2cc(O)c(CN(C)CC(=O)O)cc12`, -2.73% [at 11.4 µM].

For the molecule `Cc1nn(-c2ccccc2)c2c1C(=O)N(Cc1ccccc1)C(=O)C(C)(C)C2`, the activity, negative = inhibition is 1.57% [at 2.29 µM].
